107 molecules from PubChem BioAssay AID1030 (National Center for Advancing Translational Sciences (NCATS), 2008) can be followed below.

SMILES strings stand for the structures. About 16,000 (7.3%) of roughly 220,000 compounds were called active. Where a call stands in place of a potency, no number is given. Inconclusive results (about 25%) are left out. This excerpt belongs to a sample that is enriched for actives. Values without a mark were called inactive. The call rests on the fitted dose curve; in most records, active means well fitted inhibition curve with a large enough effect (not every such curve was filed as active); inconclusive means small, poorly fitted or top-dose-only effect, or another doubt; inactive means no such curve, though single readings can be large or run the other way.
Potency means the concentration at half of the fitted maximal effect.

Aldehyde dehydrogenase 1A1 (Homo sapiens), sequence (P00352 whole entry, looked up): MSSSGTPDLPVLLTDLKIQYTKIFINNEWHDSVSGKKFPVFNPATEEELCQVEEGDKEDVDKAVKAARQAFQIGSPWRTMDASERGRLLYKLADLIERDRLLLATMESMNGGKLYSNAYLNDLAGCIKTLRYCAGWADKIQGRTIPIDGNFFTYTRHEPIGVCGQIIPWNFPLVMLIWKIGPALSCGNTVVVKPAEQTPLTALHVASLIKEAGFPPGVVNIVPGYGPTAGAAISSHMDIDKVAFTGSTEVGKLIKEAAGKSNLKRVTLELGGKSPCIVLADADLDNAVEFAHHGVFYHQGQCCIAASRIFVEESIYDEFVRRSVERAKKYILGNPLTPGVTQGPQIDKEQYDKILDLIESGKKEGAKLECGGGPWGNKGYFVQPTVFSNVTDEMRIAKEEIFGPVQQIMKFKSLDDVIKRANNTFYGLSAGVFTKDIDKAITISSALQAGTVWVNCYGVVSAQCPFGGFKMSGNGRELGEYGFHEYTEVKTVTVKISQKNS

The assay addresses Aldehyde dehydrogenase 1A1 (Homo sapiens) (UniProt P00352). The experiment in a line: qHTS Assay for Inhibitors of Aldehyde Dehydrogenase 1 (ALDH1A1). To be noted: Purified ALDH1A1, NADH fluorescence, propionaldehyde substrate; series mostly up to 75.3 µM. Background: Quantitative high-throughput screening tests each substance at several concentrations.
In the case of `C=CCN(CC=C)S(=O)(=O)c1ccc(C(=O)Nc2sc3c(c2C(N)=O)CCCCC3)cc1`, the Potency is 3.16 µM (active).
For `CC(C)C[C@H](NC(=O)[C@H](O)[C@H](N)Cc1ccccc1)C(=O)O`, the Potency entry is “inactive”.
Still for that read-out and setting: next, `OC(c1nnc(-c2ccccc2)o1)c1cccs1` (configuration not stated): “inactive”.
On the same count and under the same terms, next, `Cc1oc(-c2ccccc2Cl)[n+]([O-])c1C`: 22.4 µM (active).
On to `CC(=O)N(CCCN(C)C)c1nc2ccc(C)cc2s1`, for which the Potency entry is “inactive”.
Still for that read-out and setting: next, `Cc1cc2oc(=O)cc(-c3ccccc3)c2c(C)c1-c1ccc(OC(F)(F)F)cc1`: “inactive”; `O=C(CCCNS(=O)(=O)c1cccc2nsnc12)NCCN1CCN(c2ccccc2F)CC1`: “inactive”.
On to `CC(C)C(NC(=O)C1CCC(C(C)(C)C)CC1)C(=O)NCCCN1CCCCC1` (configuration not stated), for which the Potency entry was “inactive”.
In the case of `OCCC1CN(Cc2ccc3nsnc3c2)CCN1C1CCCCC1` (configuration not stated), the Potency entry is “inactive”.
On the same count and under the same terms, next, `Cc1ccccc1NC(=O)Cc1nnc(SCC(=O)N2CCN(c3ccccc3)CC2)n1C`: “inactive”; `CCOC(=O)c1c(C)[nH]c(C(=O)COc2ccc3c(c2)OCO3)c1C`: “inactive”.
The same measure, in the same setting: for `CCNc1ccc(C(=O)OCC(=O)N2c3ccccc3NC(=O)C2(C)C)cc1[N+](=O)[O-]` the value was 11.2 µM (active).
Same read-out and setting: next, `CCOC(=O)N1CCC(=NNC(N)=O)CC1`: “inactive”.
In the case of `CN(c1ccccc1)S(=O)(=O)c1ccc(Cl)c(C(=O)OCC(N)=O)c1`, the Potency entry is “inactive”.
On the same count and under the same terms, next, `Cc1ccc(C(=O)NCC(=O)O)cc1S(=O)(=O)N1CCCCC1`: “inactive”.
With `COC(=O)C1=C(C(=O)OC)[C@@H]2N(C)c3ccccc3[C@@]23C[C@@H](C(=O)OC)N(S(=O)(=O)c2ccc(Br)cc2)C3=N1`, the activity, negative = inhibition is 6.9% [at 13.5 µM].
As for `COc1ccc(F)c(-c2nc(CN3CCC(c4ccccc4)CC3)c(C)o2)c1`, the Potency result is “inactive”.
Still for that read-out and setting: next, `O=c1c(Cl)c(NC2CC2)cnn1-c1ccccc1`: “inactive”.
Still for that read-out and setting: for `COc1ccccc1C(c1nnnn1C(C)(C)C)N1CCN(Cc2ccccc2)CC1` (configuration not stated) the value was 20 µM (active); for `CCCCCC(=O)Nc1ccc(C(=O)N/N=C/c2ccc([N+](=O)[O-])cc2)cc1`, “inactive”.
For the molecule `COc1ccc(/C=N/NC(=O)c2ccccc2)cc1OS(=O)(=O)c1ccccc1`, the Potency was 14.1 µM (active).
On the same count and under the same terms, next, `COC(=O)C1=C(C)NC(=O)/C1=C/c1ccc(CNS(=O)(=O)c2ccc(C)cc2)o1`: “inactive”; `COc1ccc(C(=O)NNC(=O)c2cc(C)[nH]n2)cc1`: “inactive”; `Cn1ccc(NC(=O)Nc2ccc(Cl)cc2)n1`: “inactive”.
Same read-out and setting: for `CC(C)n1c(=S)[nH]c2cc(C(F)(F)F)ccc21` the value was 31.6 µM (active).
On the same count and under the same terms, for `COc1ccc(C(=O)Nc2cccnc2)cc1C(=O)Nc1cccnc1` the value was “inactive”; for `CCCCOCCCNC(=O)c1ccccc1OCC`, “inactive”.
On to `Cc1cccc(NC(=O)CSc2nc3c(c(=O)[nH]2)CCCC3)c1C`, for which the Potency entry was “inactive”.
On the same count and under the same terms, for `CCOc1cc(C2C(C(=O)OC(C)C)=C(C)NC3=C2C(=O)CCC3)cc([N+](=O)[O-])c1O` (configuration not stated) the value was “inactive”; for `CCOC(=O)C1CCN(S(=O)(=O)c2cc(F)ccc2OC)CC1`, “inactive”; for `CCOC(=O)CCCN1CC(O)=C(c2nc3ccccc3s2)C1=N`, “inactive”.
On the same count and under the same terms, for `COc1ccc(NC(=O)C(C)SCc2ccccc2)cc1` (configuration not stated) the value was “inactive”; for `CCOC(=O)c1[nH]ncc1CN1CCCC(C(=O)c2ccc(OC)cc2C)C1` (configuration not stated), “inactive”; for `Cc1ccc2nc(-c3ccncc3)cc(C(=O)Nc3ccc4c(c3)OCCO4)c2c1`, “inactive”.
Still for that read-out and setting: for `CC(=O)c1c(C)[nH]c(C(=O)NCc2ccc(C)cc2)c1C` the value was “inactive”; for `CC[N+]1(CC)CC2=Cc3ccccc3CC2C1` (configuration not stated), “inactive”.
On to `O=C(NNC1=C(C(=O)C(F)(F)F)CCC1)c1ccncc1`, for which the Potency result is “inactive”.
Still for that read-out and setting: for `Cc1ccc(-n2nc3cc(Cl)c(NC(=O)c4ccco4)cc3n2)cc1` the value was “inactive”.
On the same count and under the same terms, for `CN(C)S(=O)(=O)c1cccc(NC(=O)COC(=O)/C=C/c2cccs2)c1` the value was “inactive”.
Regarding `CC(C)(C)[C@H]1C=C(C(=O)NCc2ccccc2)O[C@@H](OCc2ccc(CO)cc2)C1`, the Potency result is “inactive”.
Consider `CC(C)C(=O)Nc1nnc(Sc2ccc(N(C)C)cc2)s1`, for which the Potency is 25.1 µM (active).
The same measure, in the same setting: next, `C=CCn1c(-c2ccc3[nH]c(C)c(C)c3c2)n[nH]c1=S`: 12.6 µM (active); `Cc1ccc(C)c(-n2cc(CN3CCN(C(=O)c4ncn[nH]4)CC3)c(-c3ccccc3)n2)c1`: “inactive”.
Turning to `Cc1ccc(S(=O)(=O)N(C)C)cc1NC(=O)c1ccccc1Br`, the Potency result was “inactive”.
Turning to `S=C(Nc1ccc(Br)cc1Cl)N1CCC2(CC1)OCCO2`, the Potency entry is “inactive”.
Same read-out and setting: for `CC(=O)c1c(C)[nH]c(C(=O)OCC(=O)Nc2cc(S(=O)(=O)N3CCCCC3)ccc2C)c1C` the value was “inactive”; for `CN(C)/N=C/c1cc(Cl)cc([N+](=O)[O-])c1O`, “inactive”.
Turning to `O=C(NCCCn1ccnc1)C(=O)c1cn(CC(=O)N2CCCCCC2)c2ccccc12`, the Potency was 14.1 µM (active).
Turning to `Cc1cc(NC(=O)CSc2nccn2-c2ccc([N+](=O)[O-])cc2)no1`, the Potency entry was “inactive”.
Take `S=c1[nH]nc(Nc2ccccc2)s1`: the Potency was 6.31 µM (active).
Take `COc1ccc(-n2c(SCC(=O)OC(C)C)nnc2-c2ccccn2)cc1`: the Potency entry is “inactive”.
In the case of `CC1=NNC(=O)C1CCC(=O)N/N=C\c1cccc(Cl)c1` (configuration not stated), the Potency entry is “inactive”.
Take `O=C(CSc1nnnn1-c1ccc(O)cc1)N1N=C(c2ccc3ccccc3c2)CC1c1ccccc1` (configuration not stated): the Potency entry was “inactive”.
On to `CCOC(=O)c1sc(NC(=O)CSc2ncccn2)c(C#N)c1C`, for which the Potency was 28.2 µM (active).
For the molecule `Cc1cc(C)c(NC(=O)c2oc3ccccc3c2COc2ccccc2)c(C)c1`, the Potency result was “inactive”.
On the same count and under the same terms, next, `CCOc1ccc(/C=N/NC(N)=S)cc1`: “inactive”; `O=C(CN1CCOCC1)Nc1ccccc1`: “inactive”.
On to `CCN(CC)S(=O)(=O)c1ccc(OC(C)C)c(N)c1`, for which the Potency entry is “inactive”.
With `O=S(=O)(Nc1ccc(Oc2ncccn2)c(Cl)c1)c1ccc(F)cc1`, the Potency is 10 µM (active).
On the same count and under the same terms, next, `Cc1nc(Cl)c2oc3ccccc3c2n1`: “inactive”; `O=C(CNC1CCCCC1)NCC1(c2ccccc2)CCCC1`: “inactive”.
`N/C(=N\OC(=O)c1ccc2c(c1)OCO2)c1ccc(Br)cc1`: the Potency result was “inactive”.
On the same count and under the same terms, for `CC1=NCCN1S(=O)(=O)c1cccc([N+](=O)[O-])c1` the value was “inactive”.
Regarding `NS(=O)(=O)c1ccc(CCNC(=O)c2ccc([N+](=O)[O-])cc2[N+](=O)[O-])cc1`, the Potency result is “inactive”.
On the same count and under the same terms, for `O=C(c1csnn1)N1CCC[C@@]2(CCN(Cc3nccs3)C2)C1` the value was “inactive”; for `O=C(N/N=C\c1cc(Br)c(Br)o1)C1COc2ccccc2O1` (configuration not stated), 17.8 µM (active); for `Cn1c(=O)[nH]c(=O)c2c1nc(N1CCN(CCO)CC1)n2CCSc1nc2ccccc2s1`, “inactive”.
The same measure, in the same setting: for `O=C(NNC(=S)Nc1ccccc1)c1cccc(S(=O)(=O)N2CCOCC2)c1` the value was 28.2 µM (active); for `CC(Sc1nnnn1C1CCCCC1)C(=O)O` (configuration not stated), “inactive”.
Still for that read-out and setting: next, `N=C(N)SCc1cccc2ccccc12`: “inactive”; `COc1ccccc1NC(=O)/C=C/C(=O)O`: “inactive”.
Turning to `C[C@@]12CCC(=O)C=C1CC[C@H]1C2[C@@H](O)C[C@]2(C)[C@@H]1CC[C@@]2(O)C(=O)COC(=O)C1CCCC1` (some centres not stated), the activity, negative = inhibition is -0.294% [at 13.5 µM].
In the case of `CCCCC1=CC2=CC(=O)C(C)(OC(=O)CC)C(=O)C2=CN1CCCOC(C)C` (configuration not stated), the activity, negative = inhibition was -5.05% [at 13.5 µM].
In the case of `CC(CCn1cccn1)NC(=O)CCc1nnc(CCc2ccccc2)o1` (configuration not stated), the Potency entry is “inactive”.
Consider `COCCN(CCOC)S(=O)(=O)c1ccc(/C(O)=C(\C#N)c2nc3ccccc3[nH]2)cc1`, for which the Potency result is “inactive”.
Same read-out and setting: next, `COc1ccc(NC(=O)COC(=O)c2ccncc2)c(OC)c1`: “inactive”.
The same measure, in the same setting: next, `CS(=O)(=O)c1ccc2nnn(OCC(=O)Nc3cccc(C#N)c3)c2c1`: 10 µM (active).
Regarding `C/C(=N/OC(=O)c1cccc(C(F)(F)F)c1)c1cnccn1`, the Potency entry is “inactive”.
On the same count and under the same terms, next, `CCN(CC)C(=O)CSc1nc2ccccc2o1`: “inactive”; `COC(=O)c1ccc(NC(=O)c2cc(Cl)ccc2OC)cc1`: “inactive”; `Cc1occc1C(=O)N1CCCc2ccccc21`: 31.6 µM (active).
Same read-out and setting: next, `O=S(=O)(c1cccs1)N1CCN(Cc2ccccc2)CC1`: “inactive”; `Cc1ccc2nc(-c3ccncc3)cc(C(=O)Nc3ccc(OC(F)F)cc3)c2c1`: “inactive”; `Cc1ccc(C(=O)OC(C)CN2CCOCC2)cc1` (configuration not stated): “inactive”.
For the molecule `CCOc1ccc(-n2c(SCC(=O)NC3CCS(=O)(=O)C3)nnc2-c2cccnc2)cc1` (configuration not stated), the Potency result is “inactive”.
Consider `COc1cccc(-n2c(SCC(=O)c3c[nH]c4ccccc34)nc3ccccc3c2=O)c1`, for which the Potency entry was “inactive”.
Turning to `COc1ccccc1CNC(=O)c1cc(=O)c2ccccc2o1`, the Potency entry was “inactive”.
For the molecule `Cc1cnc(NC(=O)CSc2nnc(-c3ccc(Cl)cc3Cl)n2N)s1`, the Potency was 20 µM (active).
For `CCc1ccccc1NC(=O)c1cccs1`, the Potency is 25.1 µM (active).
Still for that read-out and setting: next, `Cc1[nH][nH]c(=O)c1C(c1ccc2c(c1)OCO2)c1c(C)[nH][nH]c1=O`: “inactive”; `CCSC1=NCCN1S(=O)(=O)c1ccc(F)cc1`: “inactive”.
On the same count and under the same terms, for `Cc1ccc(C)c(OCC(=O)N2CCN(C(=O)c3ccco3)CC2)c1` the value was “inactive”; for `Cc1ccc(CN2CCN(Cc3ccc(OCCO)cc3)CC2CCO)o1` (configuration not stated), “inactive”.
For `CC1CCC2(CC1)NC(=O)N(Cc1nnc(-c3cccs3)o1)C2=O` (configuration not stated), the Potency entry is “inactive”.
On to `O=C(NNS(=O)(=O)c1ccc(Cl)cc1)C1CCN(Cc2ccccc2)CC1`, for which the Potency was 22.4 µM (active).
On to `Nc1nc(SCc2ccccc2Cl)n[nH]1`, for which the Potency result is “inactive”.
On the same count and under the same terms, for `Cn1c(=O)c2c(nc(SCC(=O)Nc3ccccc3N3CCCCC3)n2C)n(C)c1=O` the value was “inactive”; for `CCN(CC)C(=O)CSc1nnc(-c2cnccn2)n1-c1ccc(C)cc1`, “inactive”.
Regarding `Cc1ccc(OCC(=O)Nc2ccc(S(=O)(=O)Nc3ccccn3)cc2)cc1`, the Potency entry was “inactive”.
Same read-out and setting: next, `O=C(Cn1c(=S)nc2ccccn21)N1CCc2ccccc2C1`: “inactive”; `COc1ccc(OCC(=O)N2CCOCC2)cc1`: “inactive”; `O=C(COc1ccc(/C=N/NS(=O)(=O)c2ccccc2)cc1)NCCc1ccccc1`: 12.6 µM (active).
Regarding `COc1ccc(OC)c(/C=N/NC(=O)CSc2nnc(C)n2-c2ccccc2)c1`, the Potency result was “inactive”.
As to `Cc1c(NC(=O)CCCOc2ccccc2)cccc1[N+](=O)[O-]`, the Potency entry was “inactive”.
For the molecule `COCCn1c(C)cc(C(=O)CSc2nc3ccccc3c(=O)n2C(C)COC)c1C` (configuration not stated), the Potency result was “inactive”.
Still for that read-out and setting: next, `O=C(CCC(=O)Nc1ccccc1)N/N=C/c1ccccc1F`: “inactive”; `CCN(CC)S(=O)(=O)c1ccc(NC(=O)c2cccnc2Cl)c(NC(=O)c2cccnc2Cl)c1`: 7.08 µM (active).
